# From PubChem BioAssay
# Unmarked numbers belong to inactive results. The other results are listed elsewhere or left out. Activity calls are given as the source filed them. Cut-off read from the data, not from the text of the source, unless noted: active = inhibition above about 33%; inactive = the rest.
# Experiments:
# [1] = StAR promoter reporter inhibitors, counter-screen for LRH-1 inverse agonist project, cell-based, luminescence, high throughput (AID 651611; in the data active = inhibition above about 28%); details: StAR promoter luciferase reporter counterscreen, at 3.6 µM, hits give high values
# [2] = molecular target: Nuclear receptor subfamily 5 group A member 2 (Homo sapiens) (UniProt O00482); experiment: NR5A2 activity suppression in reporter cells – cell-based, luminescence, confirmation (AID 651613; in the data active = inhibition above about 42%); details: cell-based LRH-1 luciferase reporter, inverse agonism; at 3.6 µM; hits give high values
# Nuclear receptor subfamily 5 group A member 2 (Homo sapiens), sequence (O00482 whole entry, looked up): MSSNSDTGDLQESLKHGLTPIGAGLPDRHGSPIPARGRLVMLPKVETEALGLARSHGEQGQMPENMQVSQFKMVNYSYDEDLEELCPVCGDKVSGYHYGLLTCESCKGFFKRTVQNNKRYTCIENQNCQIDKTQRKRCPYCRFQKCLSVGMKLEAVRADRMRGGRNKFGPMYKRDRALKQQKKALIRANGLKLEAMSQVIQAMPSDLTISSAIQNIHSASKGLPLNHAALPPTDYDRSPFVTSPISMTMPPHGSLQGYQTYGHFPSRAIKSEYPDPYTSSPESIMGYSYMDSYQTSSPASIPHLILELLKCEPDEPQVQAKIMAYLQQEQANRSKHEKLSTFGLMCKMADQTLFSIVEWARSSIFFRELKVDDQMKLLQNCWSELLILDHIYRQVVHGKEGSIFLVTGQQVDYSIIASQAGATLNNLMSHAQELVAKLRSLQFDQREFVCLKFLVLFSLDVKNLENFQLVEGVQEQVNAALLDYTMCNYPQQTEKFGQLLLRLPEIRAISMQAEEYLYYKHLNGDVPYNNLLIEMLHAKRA
# [3] = molecular target: Steroidogenic factor 1 (Homo sapiens) (UniProt Q13285); experiment: inverse agonism at SF1 nuclear receptor – cell-based, luminescence, high throughput, counter-screen for LRH-1 inverse agonist project (AID 651614; in the data active = inhibition above about 44%); details: cell-based SF1 luciferase reporter, at 3.6 µM, hits give high values
# Steroidogenic factor 1 (Homo sapiens), sequence (Q13285 whole entry, looked up, the tested form may be a part): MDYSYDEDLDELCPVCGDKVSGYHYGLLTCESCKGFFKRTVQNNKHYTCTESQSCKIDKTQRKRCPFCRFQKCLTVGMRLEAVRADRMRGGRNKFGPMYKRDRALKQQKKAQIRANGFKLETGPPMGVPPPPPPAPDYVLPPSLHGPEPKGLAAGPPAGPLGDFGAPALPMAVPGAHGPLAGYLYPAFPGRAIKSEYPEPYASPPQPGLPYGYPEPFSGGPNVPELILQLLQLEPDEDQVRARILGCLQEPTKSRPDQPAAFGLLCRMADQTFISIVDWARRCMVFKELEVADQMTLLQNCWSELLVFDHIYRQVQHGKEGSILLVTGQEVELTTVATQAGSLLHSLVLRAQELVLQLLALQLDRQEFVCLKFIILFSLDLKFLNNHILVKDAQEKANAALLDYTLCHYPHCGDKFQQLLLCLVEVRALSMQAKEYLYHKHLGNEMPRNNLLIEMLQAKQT
# [4] = compounds suppressing VP16-driven luciferase signal – cell-based, luminescence, high throughput, counter-screen for LRH-1 inverse agonist project (AID 651615); details: Gal4-VP16 luciferase reporter cells, at 3.6 µM, hits give high values
# [5] = test system: transactivating tegument protein VP16 (Human herpesvirus 1); experiment: compounds suppressing VP16-driven luciferase signal – cell-based, luminescence, single concentration, counter-screen for SRC2 inhibitor project (AID 652007; in the data active = inhibition above about 36%); details: cell-based VP16 transactivation luciferase reporter, at 8.9 µM, hits give high values
# [6] = molecular target: Nuclear receptor coactivator 2 (Homo sapiens) (UniProt Q15596); experiment: inhibition of GAL4-SRC2 driven luciferase expression – cell-based, luminescence, HEK293, triplicate, confirmation (AID 652008;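 active = mean inhibition above 46.5%, the solvent-only control mean plus 3 SD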); details: HEK293 GAL4-SRC2 luciferase reporter, at 8.9 µM, hits give high values
# Nuclear receptor coactivator 2 (Homo sapiens), sequence (Q15596 whole entry, looked up, the tested form may be a part): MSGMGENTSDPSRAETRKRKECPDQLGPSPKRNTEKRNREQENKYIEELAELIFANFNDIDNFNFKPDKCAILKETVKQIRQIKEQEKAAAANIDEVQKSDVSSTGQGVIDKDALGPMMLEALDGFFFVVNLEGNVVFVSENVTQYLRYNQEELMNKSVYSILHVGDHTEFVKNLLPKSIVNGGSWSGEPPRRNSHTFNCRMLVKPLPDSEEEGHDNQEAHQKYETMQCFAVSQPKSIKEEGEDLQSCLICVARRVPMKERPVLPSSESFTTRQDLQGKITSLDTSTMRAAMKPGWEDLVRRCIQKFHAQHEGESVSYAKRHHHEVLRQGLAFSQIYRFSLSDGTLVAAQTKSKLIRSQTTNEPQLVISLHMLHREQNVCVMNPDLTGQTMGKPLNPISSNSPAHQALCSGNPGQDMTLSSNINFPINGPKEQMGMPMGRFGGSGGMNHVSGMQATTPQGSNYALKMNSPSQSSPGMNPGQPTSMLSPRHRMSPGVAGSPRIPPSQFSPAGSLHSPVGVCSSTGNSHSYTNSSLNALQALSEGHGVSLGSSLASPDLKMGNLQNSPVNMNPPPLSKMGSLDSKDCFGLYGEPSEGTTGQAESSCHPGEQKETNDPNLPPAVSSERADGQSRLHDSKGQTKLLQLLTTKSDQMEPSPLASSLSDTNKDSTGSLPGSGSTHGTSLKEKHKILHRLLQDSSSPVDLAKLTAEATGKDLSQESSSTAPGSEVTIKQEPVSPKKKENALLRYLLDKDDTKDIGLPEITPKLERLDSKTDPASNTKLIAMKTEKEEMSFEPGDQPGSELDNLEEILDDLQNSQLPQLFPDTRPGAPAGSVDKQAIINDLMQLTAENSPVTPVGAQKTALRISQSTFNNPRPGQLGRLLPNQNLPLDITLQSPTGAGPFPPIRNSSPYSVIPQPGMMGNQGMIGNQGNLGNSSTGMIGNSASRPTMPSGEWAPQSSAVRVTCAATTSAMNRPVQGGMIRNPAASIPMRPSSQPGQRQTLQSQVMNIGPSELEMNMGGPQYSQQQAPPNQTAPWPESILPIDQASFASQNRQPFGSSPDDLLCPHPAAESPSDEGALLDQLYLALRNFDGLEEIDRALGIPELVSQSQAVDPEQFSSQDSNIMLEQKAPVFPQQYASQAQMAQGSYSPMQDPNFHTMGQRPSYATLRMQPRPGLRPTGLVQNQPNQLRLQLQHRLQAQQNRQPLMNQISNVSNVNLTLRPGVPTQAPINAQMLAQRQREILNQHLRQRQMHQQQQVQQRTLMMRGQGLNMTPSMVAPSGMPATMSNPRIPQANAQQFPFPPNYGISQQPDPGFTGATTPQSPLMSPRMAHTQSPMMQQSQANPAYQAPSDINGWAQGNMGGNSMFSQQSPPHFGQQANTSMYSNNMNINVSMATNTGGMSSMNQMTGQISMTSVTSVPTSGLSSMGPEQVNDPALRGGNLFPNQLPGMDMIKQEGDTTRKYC
# [7] = reduced OD of V66 E. coli with T4 gene 2 phage – absorbance, RecBCD inhibitor project, confirmation (AID 651982;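 active = mean inhibition over triplicates exceeding the hit threshold derived in the original primary screen, cut at about 11% in these data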); details: E. coli V66 + T4 2- phage, growth OD; at 11.9 µM; hits give high values
# [8] = bacterial growth inhibition – absorbance, high throughput, counter-screen for RecBCD inhibitor project (AID 651983; in the data active = inhibition above about 20%); details: E. coli viability, absorbance (OD) growth; at 11.9 µM; hits give high values
# [9] = reduced optical density, T4-challenged addAB+ bacteria – absorbance, E. coli V3065, T4 phage, counter-screen for RecBCD inhibitor project, confirmation (AID 651984;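 active = mean inhibition above the solvent-only control wells' mean plus 3 SD, cut at about 22% in these data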); details: E. coli expressing H. pylori AddAB + T4 phage, OD growth; at 11.9 µM; hits give high values
# [10] = BSA probe fluorescence interference – biochemical, TAMRA-labeled BSA, counter-screen for TCR-CD3 interaction inhibitor project (AID 652035; in the data active = inhibition above about 23%); details: TAMRA-labeled BSA probe fluorescence counterscreen; at 9.4 µM; hits give high values
# [11] = test system: T-cell receptor (TCR)-CD3 interaction, human; experiment: blockers of TCR binding to CD3 – biochemical, fluorescence, TAMRA-labeled TCR probe, confirmation (AID 652036; in the data active = inhibition above about 19%); details: TAMRA-labeled TCR probe fluorescence binding assay; at 9.4 µM; hits give high values
# [12] = molecular target: Oxysterols receptor LXR-beta (Homo sapiens) (UniProt P55055); experiment: nonspecific reporter activation via LXR – cell-based, luminescence, HEK293, H. contortus campaign, counter-screen for hcDAF-12 agonist project, confirmation (AID 743027;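 active = mean percent activation of the reporter above a cutoff set as the average over tested compounds plus their standard deviation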); details: HEK293 Gal4-LXR tk-luc reporter, 24 h, at 6.8 µM, hits give high values, normalized: DMSO 0%, positive control 100%
# Oxysterols receptor LXR-beta (Homo sapiens), sequence (P55055 whole entry, looked up, the tested form may be a part): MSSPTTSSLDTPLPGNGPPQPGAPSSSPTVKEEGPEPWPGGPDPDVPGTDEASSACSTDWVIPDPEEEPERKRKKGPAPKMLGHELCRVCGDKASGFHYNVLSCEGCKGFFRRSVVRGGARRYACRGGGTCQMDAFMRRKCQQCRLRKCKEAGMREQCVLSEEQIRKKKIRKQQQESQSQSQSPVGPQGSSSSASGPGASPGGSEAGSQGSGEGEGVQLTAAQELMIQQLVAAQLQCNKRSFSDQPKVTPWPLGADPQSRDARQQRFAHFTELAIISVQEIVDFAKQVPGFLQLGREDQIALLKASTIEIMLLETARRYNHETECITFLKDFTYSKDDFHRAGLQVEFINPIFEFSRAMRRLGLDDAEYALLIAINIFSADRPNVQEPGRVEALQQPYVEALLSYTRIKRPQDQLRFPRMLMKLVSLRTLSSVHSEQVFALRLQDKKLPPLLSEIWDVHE
# [13] = test system: Nuclear hormone receptor DAF-12 (Haemonchus contortus); experiment: hcDAF-12 luciferase reporter activation, retest – cell-based, luminescence, HEK293, lit1-tk-luc, triplicate, confirmation (AID 743032;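 active = mean activation across triplicate tests above the threshold derived from the earlier primary screen, cut at about 5.5% in these data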); details: HEK293 hcDAF-12 lit1-tk-luc reporter, at 6.8 µM, hits give high values
# [14] = test system: DAF-12 nuclear receptor (Heterodera glycines), GAL4-LBD fusion; experiment: hgDAF-12 GAL4 fusion reporter activation, retest – cell-based, luminescence, HEK293, GAL4-LBD fusion, confirmation (AID 743050;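 active = mean activation over triplicate wells above the hit cutoff derived from the earlier primary screen, cut at about 11% in these data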); details: HEK293 GAL4-hgDAF12 luciferase reporter, agonist mode; at 6.8 µM; hits give high values
# [15] = molecular target: Oxysterols receptor LXR-beta (Homo sapiens) (UniProt P55055); experiment: nonspecific reporter activation via LXR – cell-based, luminescence, HEK293, H. glycines campaign, counter-screen for hgDAF-12 agonist project, confirmation (AID 743051;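 active = mean activation of the triplicate above a set limit carried over from the primary screen, none filed active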); details: HEK293 Gal4-LXR luciferase reporter, 24 h; at 6.8 µM; hits give high values
structure (smiles),measurement,setting,value
COC(=O)C(C)Oc1cc(C)cc2oc(=O)c3c(c12)CCC3 (configuration not stated),inhibition,[1],47.8% (active)
same,inhibition,[2],76.3% (active)
same,inhibition,[3],67.7% (active)
same,inhibition,[4],-163%
CCOC(=O)[C@]12Cc3cc(Cl)ccc3[C@H]1N(C1CCCCC1)C(=O)c1cc(OC)ccc12,inhibition,[1],87.5% (active)
same,inhibition,[2],105% (active)
same,inhibition,[3],93.1% (active)
same,inhibition,[4],87.7% (active)
N#Cc1ccc2nc(-c3ccc(CN4CCC(n5c(=O)[nH]c6ccccc65)CC4)cc3)c(-c3ccccc3)nc2c1,inhibition,[1],43.8% (active)
same,inhibition,[2],44% (active)
same,inhibition,[3],43.2% (active)
same,inhibition,[4],27.1%
Cc1ccc(-n2nc(C)cc2NC(=O)COc2cc(C)cc3oc(=O)c4c(c23)CCC4)cc1,inhibition,[1],19.1%
same,inhibition,[2],60.3% (active)
same,inhibition,[3],61.2% (active)
same,inhibition,[4],-10.8%
CC1=CC(O)C(O)C2(C)C1CC1OC(=O)CC3C(C)C(O)C(=O)C2C13CO (configuration not stated),inhibition,[1],18.7%
same,inhibition,[2],43% (active)
same,inhibition,[3],45.9% (active)
same,inhibition,[4],-0.77%
CCOC(=O)[C@]12Cc3ccc(C)cc3[C@H]1N(C1CCCCC1)C(=O)c1cc(OC)ccc12,inhibition,[1],77.2% (active)
same,inhibition,[2],104% (active)
same,inhibition,[3],75.1% (active)
same,inhibition,[4],91.8% (active)
Cc1nn(Cc2ccccc2)c(C)c1C(=O)OCC(=O)Nc1ccccc1SCC#N,inhibition,[1],-1.13%
same,inhibition,[2],58.8% (active)
same,inhibition,[3],52.9% (active)
same,inhibition,[4],2%
CC(=O)c1cn(Cc2ccccc2C#N)c2ccccc12,inhibition,[1],28.8% (active)
same,inhibition,[2],57.2% (active)
same,inhibition,[3],55.8% (active)
same,inhibition,[4],55.5% (active)
CC(=O)OC(C)(C)/C=C/C(=O)C(C)(O)C1C(O)CC2(C)C3CC=C4C(CC(O)C(=O)C4(C)C)C3(C)C(=O)CC12C (configuration not stated),inhibition,[1],66% (active)
same,inhibition,[2],56.8% (active)
same,inhibition,[3],59.2% (active)
same,inhibition,[4],59.7% (active)
C[C@@H]1O[C@@H](O[C@@H]2C=C3CC[C@@H]4C(CC[C@]5(C)[C@@H](c6ccc(=O)oc6)CC[C@]45O)[C@@]3(C)CC2)[C@H](O)[C@H](O)[C@H]1O (some centres not stated),inhibition,[1],97.1% (active)
same,inhibition,[2],111% (active)
same,inhibition,[3],98.8% (active)
same,inhibition,[4],95.6% (active)
same,inhibition,[5],67.9% (active)
same,inhibition,[6],69.7% (active)
CCOc1cc(C=O)ccc1O,inhibition,[1],-4.06%
same,inhibition,[2],41.4% (active)
same,inhibition,[3],47.9% (active)
same,inhibition,[4],-3.05%
CCc1nnc(NS(=O)(=O)c2ccc(N=Cc3c(O)n(-c4ccccc4)c(=O)[nH]c3=O)cc2)s1,inhibition,[7],11.7% (active)
same,inhibition,[8],7.85%
same,inhibition,[9],32.1% (active)
CC/C(=N\NC(=O)c1ccccc1O)c1c(O)n(Cc2ccccc2)c(=O)[nH]c1=O,inhibition,[10],-6.16%
same,inhibition,[11],29.4% (active)
COc1ccc(C(=O)C2CN(C)CC2C(=O)c2ccc(OC)cc2)cc1 (configuration not stated),activation,[12],-0.19%
same,activation,[13],0.28%
CC(C)(C)c1ccc(OC(=O)N2CCCCC2)cc1,activation,[14],14.1% (active)
same,activation,[15],0.52%
O=C(N/N=C/c1c(O)n(Cc2ccccc2)c(=O)[nH]c1=O)c1ccccc1,activation,[14],1.81%
same,activation,[15],0.01%
